Assay results taken from PubChem BioAssay.
Unmarked numbers belong to inactive results. Active and inactive are the calls of the source. Rule as the data show it, unless noted: active = inhibition above about 33%; inactive = the rest.

What was measured:
[1] = target: Nuclear receptor coactivator 3 (Homo sapiens) (UniProt Q9Y6Q9); assay: SRC3 coactivator transcriptional activity inhibitors, confirmation, cell-based, luminescence, quadruplicate (AID 588792;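 active = mean inhibition over 43.08%, the solvent-only control mean plus 3 SD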;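 also: 0% = DMSO treated cells and 100% = gossypol at 36 µM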); conditions: HEK293 GAL4-SRC3 luciferase reporter, at 3.6 µM, active compounds read high
[2] = test system: transactivating tegument protein VP16 (Human herpesvirus 1), Gal4-VP16 luciferase reporter; assay: VP16 transactivation inhibitors, counter-screen for SRC3 inhibitor project, cell-based, luminescence, high throughput (AID 588794; in the data active = inhibition above about 30%); conditions: mammalian cells, VP16-driven luciferase reporter luminescence; at 3.6 µM; active compounds read high
[3] = target: Nuclear receptor coactivator 1 (Homo sapiens) (UniProt Q15788); assay: SRC1 coactivator transcriptional activity inhibitors, confirmation, cell-based, luminescence, quadruplicate (AID 588820;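 active = mean inhibition above 46.68%, the untreated control wells mean plus 3 SD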;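 also: 0% = DMSO wells and 100% = gossypol 36 µM treated wells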); conditions: HEK293 GAL4-SRC1 luciferase reporter, at 3.6 µM, active compounds read high
[4] = VP16 transactivation inhibitors, counter-screen for SRC1 inhibitor project, cell-based, luminescence, high throughput (AID 588824; in the data active = inhibition above about 25%); conditions: cell-based VP16 transactivation luciferase luminescence; at 3.6 µM; active compounds read high
[5] = StAR promoter reporter inhibitors, counter-screen for LRH-1 inverse agonist project, cell-based, luminescence, high throughput (AID 651611; in the data active = inhibition above about 28%); conditions: StAR promoter luciferase reporter counterscreen, at 3.6 µM, active compounds read high
[6] = target: Nuclear receptor subfamily 5 group A member 2 (Homo sapiens) (UniProt O00482); assay: LRH-1 (NR5A2) inverse agonists, retest, confirmation, cell-based, luminescence (AID 651613; in the data active = inhibition above about 42%;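 also: HEK293T cells co-transfected with LRH-1 and StAR promoter luciferase reporter; 0% = vehicle wells and 100% = parental cells lacking receptor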); conditions: cell-based LRH-1 luciferase reporter, inverse agonism; at 3.6 µM; active compounds read high
[7] = target: Steroidogenic factor 1 (Homo sapiens) (UniProt Q13285); assay: SF1 (NR5A1) inverse agonists, counter-screen for LRH-1 inverse agonist project, cell-based, luminescence, high throughput (AID 651614; in the data active = inhibition above about 44%;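 also: cells cotransfected with StAR promoter reporter and SF1 expression vector; 0% = vehicle on cells with receptor and 100% = vehicle on cells lacking receptor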); conditions: cell-based SF1 luciferase reporter, at 3.6 µM, active compounds read high
[8] = VP16 transactivation reporter inhibitors, counter-screen for LRH-1 inverse agonist project, cell-based, luminescence, high throughput (AID 651615); conditions: Gal4-VP16 luciferase reporter cells, at 3.6 µM, active compounds read high

Nuclear receptor coactivator 1 (Homo sapiens), sequence (Q15788 whole entry, looked up, the tested form may be a part): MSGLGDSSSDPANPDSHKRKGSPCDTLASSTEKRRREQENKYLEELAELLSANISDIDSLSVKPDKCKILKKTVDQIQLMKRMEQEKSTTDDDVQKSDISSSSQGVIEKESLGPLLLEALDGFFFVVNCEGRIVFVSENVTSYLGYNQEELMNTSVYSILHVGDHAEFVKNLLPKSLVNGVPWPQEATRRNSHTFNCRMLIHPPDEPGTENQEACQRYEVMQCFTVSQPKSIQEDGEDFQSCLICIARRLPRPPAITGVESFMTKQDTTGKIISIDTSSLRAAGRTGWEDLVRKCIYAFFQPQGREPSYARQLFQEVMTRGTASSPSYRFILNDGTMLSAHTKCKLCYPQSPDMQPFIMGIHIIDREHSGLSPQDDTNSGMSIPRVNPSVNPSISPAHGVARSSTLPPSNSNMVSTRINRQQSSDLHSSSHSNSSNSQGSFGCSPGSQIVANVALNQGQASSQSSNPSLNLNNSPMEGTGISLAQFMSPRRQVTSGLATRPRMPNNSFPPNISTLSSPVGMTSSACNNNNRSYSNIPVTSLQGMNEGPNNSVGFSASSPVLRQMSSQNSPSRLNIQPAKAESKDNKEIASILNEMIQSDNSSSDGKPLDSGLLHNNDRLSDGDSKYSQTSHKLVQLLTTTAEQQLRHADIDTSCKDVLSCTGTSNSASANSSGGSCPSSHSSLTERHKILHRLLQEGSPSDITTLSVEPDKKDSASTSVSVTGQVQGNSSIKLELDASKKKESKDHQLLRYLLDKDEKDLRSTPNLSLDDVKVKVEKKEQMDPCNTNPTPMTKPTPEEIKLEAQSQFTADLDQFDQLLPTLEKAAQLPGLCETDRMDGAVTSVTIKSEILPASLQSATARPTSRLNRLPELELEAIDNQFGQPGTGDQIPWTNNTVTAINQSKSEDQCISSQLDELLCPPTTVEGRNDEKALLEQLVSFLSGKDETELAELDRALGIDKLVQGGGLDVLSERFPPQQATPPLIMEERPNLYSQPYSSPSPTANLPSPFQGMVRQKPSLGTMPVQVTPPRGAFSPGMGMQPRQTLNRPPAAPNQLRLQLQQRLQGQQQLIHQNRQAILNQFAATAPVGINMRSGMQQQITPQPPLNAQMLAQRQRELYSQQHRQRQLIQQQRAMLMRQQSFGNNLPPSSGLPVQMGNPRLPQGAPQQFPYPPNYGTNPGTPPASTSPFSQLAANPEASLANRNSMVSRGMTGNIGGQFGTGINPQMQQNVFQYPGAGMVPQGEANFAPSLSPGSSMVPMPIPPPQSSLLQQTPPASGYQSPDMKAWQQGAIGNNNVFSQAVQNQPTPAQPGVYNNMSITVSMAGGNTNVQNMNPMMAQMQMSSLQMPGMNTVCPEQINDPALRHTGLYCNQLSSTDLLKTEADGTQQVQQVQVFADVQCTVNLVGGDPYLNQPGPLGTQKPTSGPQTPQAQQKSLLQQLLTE
Nuclear receptor coactivator 3 (Homo sapiens), sequence (Q9Y6Q9 whole entry, looked up, the tested form may be a part): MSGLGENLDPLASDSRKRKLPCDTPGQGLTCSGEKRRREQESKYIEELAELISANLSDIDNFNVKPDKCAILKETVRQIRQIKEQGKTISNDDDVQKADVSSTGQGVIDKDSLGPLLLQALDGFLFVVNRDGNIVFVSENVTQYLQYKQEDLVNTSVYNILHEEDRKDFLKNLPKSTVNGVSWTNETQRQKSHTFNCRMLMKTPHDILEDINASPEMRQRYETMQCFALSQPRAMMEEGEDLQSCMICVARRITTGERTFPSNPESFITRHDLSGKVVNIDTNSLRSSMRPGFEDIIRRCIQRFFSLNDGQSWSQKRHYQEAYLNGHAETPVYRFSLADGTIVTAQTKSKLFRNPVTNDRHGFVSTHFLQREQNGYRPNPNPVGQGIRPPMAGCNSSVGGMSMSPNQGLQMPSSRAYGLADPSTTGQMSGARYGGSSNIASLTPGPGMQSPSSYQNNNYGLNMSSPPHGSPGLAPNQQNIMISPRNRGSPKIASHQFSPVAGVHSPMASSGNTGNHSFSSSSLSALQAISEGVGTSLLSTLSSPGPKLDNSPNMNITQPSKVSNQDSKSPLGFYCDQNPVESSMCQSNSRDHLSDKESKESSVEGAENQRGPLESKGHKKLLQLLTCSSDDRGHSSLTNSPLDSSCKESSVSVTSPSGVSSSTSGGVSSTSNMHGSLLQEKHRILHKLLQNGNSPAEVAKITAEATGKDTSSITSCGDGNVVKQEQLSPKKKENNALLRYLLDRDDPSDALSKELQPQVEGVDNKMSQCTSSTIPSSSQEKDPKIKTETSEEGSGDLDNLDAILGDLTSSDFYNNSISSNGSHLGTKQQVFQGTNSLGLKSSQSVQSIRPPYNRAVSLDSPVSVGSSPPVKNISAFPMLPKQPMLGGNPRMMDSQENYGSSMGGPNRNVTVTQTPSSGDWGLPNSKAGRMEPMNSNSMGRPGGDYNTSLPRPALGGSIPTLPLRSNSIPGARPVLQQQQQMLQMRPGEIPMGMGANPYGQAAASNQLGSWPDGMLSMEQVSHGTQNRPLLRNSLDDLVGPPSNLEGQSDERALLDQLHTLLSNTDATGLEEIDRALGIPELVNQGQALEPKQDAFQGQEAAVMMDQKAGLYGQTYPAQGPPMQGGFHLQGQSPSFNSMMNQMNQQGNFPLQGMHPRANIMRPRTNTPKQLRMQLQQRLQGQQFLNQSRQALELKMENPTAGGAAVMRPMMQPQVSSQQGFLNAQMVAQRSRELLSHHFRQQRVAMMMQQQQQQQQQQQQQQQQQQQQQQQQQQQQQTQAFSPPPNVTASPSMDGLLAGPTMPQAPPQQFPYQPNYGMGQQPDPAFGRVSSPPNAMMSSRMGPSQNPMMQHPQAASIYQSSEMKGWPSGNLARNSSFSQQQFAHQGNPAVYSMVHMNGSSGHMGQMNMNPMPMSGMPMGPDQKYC
Nuclear receptor subfamily 5 group A member 2 (Homo sapiens), sequence (O00482 whole entry, looked up): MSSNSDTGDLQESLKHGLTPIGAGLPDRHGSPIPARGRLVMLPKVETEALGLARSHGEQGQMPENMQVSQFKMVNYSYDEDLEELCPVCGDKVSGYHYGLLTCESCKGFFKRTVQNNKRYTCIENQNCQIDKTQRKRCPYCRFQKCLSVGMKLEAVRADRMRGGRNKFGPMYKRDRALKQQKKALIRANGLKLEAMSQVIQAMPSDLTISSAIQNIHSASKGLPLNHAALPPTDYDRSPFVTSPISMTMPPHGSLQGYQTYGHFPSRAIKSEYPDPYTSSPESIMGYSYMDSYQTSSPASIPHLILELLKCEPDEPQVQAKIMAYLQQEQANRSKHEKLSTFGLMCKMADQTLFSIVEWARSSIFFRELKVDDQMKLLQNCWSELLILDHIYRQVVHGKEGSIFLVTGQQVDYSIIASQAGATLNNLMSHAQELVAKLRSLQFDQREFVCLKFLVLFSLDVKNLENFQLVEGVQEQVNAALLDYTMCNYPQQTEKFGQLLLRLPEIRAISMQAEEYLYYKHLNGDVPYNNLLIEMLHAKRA
Steroidogenic factor 1 (Homo sapiens), sequence (Q13285 whole entry, looked up, the tested form may be a part): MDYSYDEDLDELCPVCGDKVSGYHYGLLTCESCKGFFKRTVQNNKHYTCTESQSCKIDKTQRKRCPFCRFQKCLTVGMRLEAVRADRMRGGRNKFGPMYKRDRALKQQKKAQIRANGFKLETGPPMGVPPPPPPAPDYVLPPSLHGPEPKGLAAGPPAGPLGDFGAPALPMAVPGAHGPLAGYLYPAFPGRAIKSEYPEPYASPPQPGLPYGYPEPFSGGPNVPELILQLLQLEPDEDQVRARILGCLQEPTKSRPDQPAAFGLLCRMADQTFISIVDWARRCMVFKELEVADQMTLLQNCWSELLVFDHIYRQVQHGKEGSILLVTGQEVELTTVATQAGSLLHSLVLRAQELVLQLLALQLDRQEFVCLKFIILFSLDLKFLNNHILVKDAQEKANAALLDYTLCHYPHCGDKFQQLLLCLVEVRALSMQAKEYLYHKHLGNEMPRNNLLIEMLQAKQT

| SMILES | inhibition [1] | inhibition [2] | inhibition [3] | inhibition [4] | inhibition [5] | inhibition [6] | inhibition [7] | inhibition [8] |
| --- | --- | --- | --- | --- | --- | --- | --- | --- |
| CCOC(=O)c1cc2c(=Cc3ccc(N(C)C)cc3)c3ccccc3n2[n+]1C | 46.2% (active) | 63.4% (active) | 22.9% | 59.5% (active) | 49.3% (active) | 105% (active) | 85.7% (active) | 90.4% (active) |
| S=C(NN=C(c1ccccc1)c1ccccn1)N(Cc1ccccn1)Cc1ccccn1 | 84% (active) | 87.2% (active) | 85% (active) | 89.7% (active) | 91% (active) | 105% (active) | 96.4% (active) | 77.2% (active) |
| Cc1ccccc1CN1CC2=C(CCN(Cc3ccccc3)C2=O)N2CCN=C12 | 47.9% (active) | 70.7% (active) | 53.7% (active) | 66.9% (active) | 76.9% (active) | 96.3% (active) | 88.7% (active) | 77.8% (active) |
| CC(NNC(=S)N1CCN(c2ccccn2)CC1)c1nccc2ccccc12 (centres undefined) | 61.5% (active) | 54.2% (active) | 55.6% (active) | 59.5% (active) | 80.9% (active) | 97.1% (active) | 89.3% (active) | 61% (active) |
| CCC(C)N(CC(=O)Nc1cccc(C)c1C)C(=O)CCl (centres undefined) | 80% (active) | 67% (active) | 52% (active) | 71% (active) | 69.2% (active) | 84.8% (active) | 78.8% (active) | 77.9% (active) |
| CCCCCCCn1c2c(c(=N)c3ccccc31)CCC2 | 71.2% (active) | 79.5% (active) | 61.5% (active) | 79.1% (active) | 70.8% (active) | 111% (active) | 91.2% (active) | 94.7% (active) |
| COc1ccc(-c2oc3ccc(N4CCOCC4)cc3c2C#CCO)cc1 | 10.8% | 21.3% | -22.7% | 18.5% | 54.3% (active) | 55.7% (active) | 62% (active) | 53.4% (active) |
| CCC(NC(=O)Nc1nnc(C(F)(F)F)s1)(C(F)(F)F)C(F)(F)F | 60.7% (active) | 82% (active) | 50.1% (active) | 85.6% (active) | 79.3% (active) | 103% (active) | 90.6% (active) | 90.5% (active) |
| CN(Cc1ccccc1)C1=CC(=[N+]2CCCCC2)CC(C)(C)C1 | 43.1% (active) | 73.6% (active) | 44.8% | 75.8% (active) | 68% (active) | 108% (active) | 90.6% (active) | 91.1% (active) |
| Cc1ccc(S(=O)(=O)/N=C2\C=C(Nc3ccc(O)cc3)C(=O)c3ccccc32)cc1 | 91.8% (active) | 83.1% (active) | 71.1% (active) | 86.3% (active) | 90.3% (active) | 106% (active) | 94.6% (active) | 96% (active) |
| COc1ccc(NC(=O)c2cc(-c3cc(Cl)ccc3OC)n[nH]2)cc1OC | 27.4% | 51.2% (active) | 19.2% | 44% (active) | 38.9% (active) | 47.8% (active) | 61.2% (active) | 57.8% (active) |
| Nc1ncn([C@@H]2O[C@H](CO)[C@@H](O)[C@H]2O)c(=O)n1 | 76.7% (active) | 57.1% (active) | -17.7% | 45.7% (active) | 69.6% (active) | 90.2% (active) | 82.3% (active) | 80.9% (active) |
| Cc1cc(C)nc(NC(=O)c2ccc(COc3ccccc3Cl)cc2)c1 | 36.6% | 45.3% (active) | 25.2% | 42.7% (active) | 38.9% (active) | 65.1% (active) | 67.1% (active) | 57.7% (active) |
| Cc1cc(-c2nnc(SCC(=O)Nc3ccccc3C(F)(F)F)o2)c(C)n1-c1ccccc1 | 33.3% | 11.2% | -7.25% | -22.9% | 28.2% (active) | -50.2% | 14.8% | -38.7% |
| CCN(CC)c1ccc(/C=C/c2cccc[n+]2C)c(OC)c1 | 48.1% (active) | 75% (active) | 52.2% (active) | 77.1% (active) | 73.3% (active) | 106% (active) | 91.8% (active) | 85.7% (active) |
| c1cc(CNc2ccc3c(c2)OCCO3)ccn1 | -1.65% | -11.2% | -6.52% | -0.58% | 10% | 2.45% | 14.8% | -8.35% |
| Cc1ccc2ccc3cccnc3c2n1 | -1.81% | 18.9% | 12% | 24.6% | 30.6% (active) | 50.2% (active) | 54.5% (active) | 37.3% (active) |
| CC[n+]1c(/C=C2\Sc3ccccc3N2C)ccc2cccc(C)c21 | 47.9% (active) | 68% (active) | 36.2% | 79.5% (active) | 76.7% (active) | 109% (active) | 91.6% (active) | 87% (active) |
